ChEMBL document CHEMBL1157539, “Thousands of chemical starting points for antimalarial lead identification” (Nature, 2010)

Legend:
Assay type in all cases: functional
Plasmodium falciparum [1] = assay: GSK_TCMDC: Inhibition of Plasmodium falciparum 3D7 in whole red blood cells, using parasite LDH activity as an index of growth. Test compounds present at 2uM
Plasmodium falciparum [2] = assay: GSK_TCMDC: Inhibition of Plasmodium falciparum Dd2 in whole red blood cells, using parasite LDH activity as an index of growth. Test compounds present at 2uM
HepG2 = assay: GSK_TCMDC: Percent inhibition of human HepG2 cell line. Test compounds present at 10uM.

Structure (SMILES)	Inhibition (Plasmodium falciparum [1]) [%]	Inhibition (Plasmodium falciparum [2]) [%]	Inhibition (HepG2) [%]
COc1cccc(NC(=O)Nc2ccc(C)c(-c3ccc(C(=O)Nc4ccncc4)cc3)c2)c1	99	64	45
CN(C)CCOc1ccc(-c2cc(-c3ccc(Cl)c(O)c3)c(-c3ccncc3)o2)cc1.Cl	100	99	39
CCCNCc1c(O)ccc2c(CNCCC)c(O)ccc12.Cl	100	9	24
O=C(COc1ccccc1)Nn1cnc2ccccc21	91	0	2
CCc1c(CCNCCCCCCNC(C)Cc2ccc3c(c2CC)OCO3)ccc(OC)c1OC.Cl (stereo not drawn)	100	64	100
COc1ccc(C2C(C(=O)Nc3ccc(C)cc3Br)c3ccccc3C(=O)N2C)cc1 (stereo not drawn)	96	2	4
CCCCCCc1cnc2nc(N)nc(N)c2c1C	93	20	67
O=C(CN(c1cccc(C(F)(F)F)c1)S(=O)(=O)c1ccc(Cl)cc1)NCCC(c1ccccc1)c1ccccc1	94	50	14
CNC(=O)c1ccc2nc(C3CC3)n(CC3CCN(S(=O)(=O)c4cccc(Cl)c4)CC3)c2c1.O=C(O)C(F)(F)F	100	100	0
C#C[C@H]1O[C@@H](n2cnc3c(Nc4cc(Br)cc(C(F)(F)F)c4)ncnc32)[C@H](O)[C@@H]1O	94	56	21
CCc1ccc(N2C(=O)C3C(Cc4ccc(OC(C)(C)C)cc4)NC4(C(=O)N(Cc5ccccc5)c5ccc(F)cc54)C3C2=O)cc1 (stereo not drawn)	96	49	9
